Measurements published in PubChem BioAssay AID1159580 (chemical genetic matrix, 2015).
In all, about 5,500 compounds went through this assay and about 2,000 (36%) were called active. Another 18% or so got no clear call; they are omitted. Cut-off read from the data, not from the text of the source: active = normalized growth mostly below about 0.91 (no sharp cut-off); inconclusive = no clear call, values can overlap the other calls; inactive = mostly above about 0.92. Some of the results follow.

Experiment: chemical genetic growth profiling, strain panel (AID 1159580);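 note: tested at 20 µM; growth read once vehicle control cultures reached saturation at 30 °C; 1 = growth at the plate median or of vehicle wells; lower values mean less growth of the strain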
Conditions: growth OD

Measured: normalized growth

C=C[C@@]1(C)CC(=O)[C@@]2(O)[C@](C)(O1)[C@@H](OC(C)=O)[C@@H](O)C1C(C)(C)CC[C@H](O)[C@@]12C (some centres not stated)
inactive: S. cerevisiae deletion strains, locus YJR075W, strain HOC1, hits give low values 0.997 | S. cerevisiae deletion strains, locus YKL009W, strain mrt4, hits give low values 0.964 | S. cerevisiae deletion strains, locus YKL068W, hits give low values 0.992 | S. cerevisiae deletion strains, locus YKL085W, strain MDH1 (second series), hits give low values 0.966 | S. cerevisiae deletion strains, locus YKL085W, strain MDH1, hits give low values 0.966 | S. cerevisiae deletion strains, locus YKL160W, strain elf1, hits give low values 0.963 | S. cerevisiae deletion strains, locus YKL190W, strain CNB1, hits give low values 0.99 | S. cerevisiae deletion strains, locus YKR001C, strain vps1, hits give low values 0.984 | S. cerevisiae deletion strains, locus YKR026C, strain gcn3, hits give low values 0.997 | S. cerevisiae deletion strains, locus YKR091W, strain srl3, hits give low values 0.971 | S. cerevisiae deletion strains, locus YLL001W, strain dnm1, hits give low values 1.02 | S. cerevisiae deletion strains, locus YLL026W, hits give low values 0.964 | S. cerevisiae deletion strains, locus YLL041C, strain sdh2, hits give low values 0.969 | S. cerevisiae deletion strains, locus YLR027C, strain aat2, hits give low values 0.98 | S. cerevisiae deletion strains, locus YLR039C, strain RIC1, hits give low values 0.939 | S. cerevisiae deletion strains, locus YLR058C, strain SHM2, hits give low values 0.982 | S. cerevisiae deletion strains, locus YLR102C, strain apc9, hits give low values 0.974 | S. cerevisiae deletion strains, locus YLR113W, strain HOG1, hits give low values 0.955 | S. cerevisiae deletion strains, locus YLR221C, strain rsa3, hits give low values 1.03 | S. cerevisiae deletion strains, locus YLR258W, strain gsy2, hits give low values 0.965 | S. cerevisiae deletion strains, locus YLR262C, strain YPT6 (second series), hits give low values 0.968 | S. cerevisiae deletion strains, locus YLR262C, strain YPT6, hits give low values 0.894 | S. cerevisiae deletion strains, locus YLR268W, strain sec22, hits give low values 1.07 | S. cerevisiae deletion strains, locus YLR320W, strain mms22, hits give low values 1.01 | S. cerevisiae deletion strains, locus YLR330W, strain CHS5, hits give low values 0.989 | S. cerevisiae deletion strains, locus YLR342W, strain FKS1 (second series), hits give low values 0.987 | S. cerevisiae deletion strains, locus YLR342W, strain FKS1, hits give low values 0.991 | S. cerevisiae deletion strains, locus YLR357W, strain rsc2, hits give low values 0.987 | S. cerevisiae deletion strains, locus YLR370C, strain arc18, hits give low values 0.978 | S. cerevisiae deletion strains, locus YLR371W, strain rom2, hits give low values 0.968 | S. cerevisiae deletion strains, locus YLR384C, strain iki3, hits give low values 0.993 | S. cerevisiae deletion strains, locus YLR418C, strain cdc73, hits give low values 0.99 | S. cerevisiae deletion strains, locus YML016C, strain PPZ1, hits give low values 0.991 | S. cerevisiae deletion strains, locus YML032C, strain rad52, hits give low values 1.01 | S. cerevisiae deletion strains, locus YML120C, strain ndi1, hits give low values 0.989 | S. cerevisiae deletion strains, locus YML124C, strain tub3, hits give low values 0.983 | S. cerevisiae deletion strains, locus YMR058W, strain fet3, hits give low values 0.982 | S. cerevisiae deletion strains, locus YMR078C, strain ctf18, hits give low values 0.985 | S. cerevisiae deletion strains, locus YMR125W, strain sto1, hits give low values 0.974 | S. cerevisiae deletion strains, locus YMR129W, hits give low values 0.965 | S. cerevisiae deletion strains, locus YMR205C, strain PFK2, hits give low values 0.998 | S. cerevisiae deletion strains, locus YMR223W, strain ubp8, hits give low values 0.98 | S. cerevisiae deletion strains, locus YMR231W, strain pep5, hits give low values 0.992 | S. cerevisiae deletion strains, locus YMR263W, strain SAP30, hits give low values 0.992 | S. cerevisiae deletion strains, locus YMR307W, strain GAS1, hits give low values 1 | S. cerevisiae deletion strains, locus YNL067W, strain RPL9B, hits give low values 1.01 | S. cerevisiae deletion strains, locus YNL071W, strain lat1, hits give low values 0.988 | S. cerevisiae deletion strains, locus YNL128W, strain TEP1, hits give low values 0.965 | S. cerevisiae deletion strains, locus YNL153C, strain GIM3, hits give low values 1.01 | S. cerevisiae deletion strains, locus YNL183C, strain NPR1, hits give low values 0.933 | S. cerevisiae deletion strains, locus YNL209W, strain ssb2, hits give low values 0.992 | S. cerevisiae deletion strains, locus YNL233W, strain BNI4, hits give low values 1.01 | S. cerevisiae deletion strains, locus YNL248C, strain rpa49, hits give low values 0.919 | S. cerevisiae deletion strains, locus YNL250W, strain rad50, hits give low values 0.972 | S. cerevisiae deletion strains, locus YNL271C, strain bni1, hits give low values 0.987 | S. cerevisiae deletion strains, locus YNL298W, strain CLA4, hits give low values 0.959 | S. cerevisiae deletion strains, locus YNL307C, strain MCK1, hits give low values 0.996 | S. cerevisiae deletion strains, locus YNL322C, strain KRE1 (second series), hits give low values 0.939 | S. cerevisiae deletion strains, locus YNL322C, strain KRE1, hits give low values 0.994 | S. cerevisiae deletion strains, locus YNR049C, strain mso1, hits give low values 0.959 | S. cerevisiae deletion strains, locus YNR052C, strain pop2, hits give low values 0.984 | S. cerevisiae deletion strains, locus YOL006C, strain TOP1, hits give low values 0.997 | S. cerevisiae deletion strains, locus YOL012C, strain htz1 1.15 | S. cerevisiae deletion strains, locus YOL147C, strain pex11, hits give low values 0.999 | S. cerevisiae deletion strains, locus YOR001W, strain rrp6, hits give low values 1.03 | S. cerevisiae deletion strains, locus YOR061W, strain CKA2, hits give low values 0.972 | S. cerevisiae deletion strains, locus YOR069W, strain VPS5, hits give low values 0.993 | S. cerevisiae deletion strains, locus YOR070C, strain gyp1, hits give low values 0.986 | S. cerevisiae deletion strains, locus YOR080W, strain dia2, hits give low values 0.973 | S. cerevisiae deletion strains, locus YOR083W, strain WHI5, hits give low values 0.92 | S. cerevisiae deletion strains, locus YOR106W, strain vam3, hits give low values 0.919 | S. cerevisiae deletion strains, locus YOR136W, strain idh2, hits give low values 0.978 | S. cerevisiae deletion strains, locus YOR144C, strain elg1, hits give low values 0.991 | S. cerevisiae deletion strains, locus YOR184W, strain ser1, hits give low values 0.978 | S. cerevisiae deletion strains, locus YOR231W, strain MKK1, hits give low values 0.966 | S. cerevisiae deletion strains, locus YOR265W, strain rbl2, hits give low values 0.988 | S. cerevisiae deletion strains, locus YOR270C, strain vph1, hits give low values 0.94 | S. cerevisiae deletion strains, locus YOR290C, strain snf2, hits give low values 0.955 | S. cerevisiae deletion strains, locus YOR316C, strain cot1, hits give low values 0.984 | S. cerevisiae deletion strains, locus YPL051W, strain arl3, hits give low values 0.97 | S. cerevisiae deletion strains, locus YPL055C, strain LGE1, hits give low values 0.998 | S. cerevisiae deletion strains, locus YPL078C, strain atp4, hits give low values 0.955 | S. cerevisiae deletion strains, locus YPL106C, strain sse1, hits give low values 0.955 | S. cerevisiae deletion strains, locus YPL240C, strain hsp82, hits give low values 0.987 | S. cerevisiae deletion strains, locus YPL241C, strain CIN2, hits give low values 0.989 | S. cerevisiae deletion strains, locus YPL256C, strain CLN2, hits give low values 0.973 | S. cerevisiae deletion strains, locus YPR119W, strain clb2, hits give low values 0.978 | S. cerevisiae deletion strains, locus YPR141C, strain kar3, hits give low values 0.975 | S. cerevisiae deletion strains, locus YPR163C, strain tif3, hits give low values 0.993 | S. cerevisiae deletion strains, locus YPR167C, strain met16, hits give low values 0.986 | S. cerevisiae deletion strains, strain wtn01, hits give low values 0.997 | S. cerevisiae strains, strain wild type, hits give low values 0.984
